# Reference: the supplement of paper PMC10849652
# Targets with a hit are over-represented here; the source holds about 7,900 in all. About 0.6% of all pairs of compound and target were hits. Unmarked numbers belong to inactive results.
# Key:
# Assay in all cases: log2 fold change, soluble protein after heating vs DMSO (PISA); higher = thermal stabilisation; K562 cells, 10 uM, 30 min; active = over 0.2 and 3.5 SD of the protein, either way, in both replicates (recomputed)
# [1] = compound: CS(=O)(=O)c1ccc(-c2cnc(N)c(C(=O)Nc3ccccc3)n2)cc1
# Method in brief: (§1)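 K562 cells (2×10^6 cells/mL) were treated with 10 μM compound for 30 min, and aliquots were heated for 3 min over 48°C-58°C. Pooled aliquots were extracted in PBS with 0.5% NP-40 at 4°C, and the supernatant after 21,000xg for 90 min was measured by TMTpro 16plex LC-MS/MS with channel sums equalised. Reported thermal stability, relative to control samples and from duplicates, is a log2 fold change.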
# [2] = compound: C[C@@H](Oc1cc(-c2cnn(C3CCNCC3)c2)cnc1N)c1c(Cl)ccc(F)c1Cl [crizotinib]
# Method in brief: as §1
# [3] = compound: C[C@@H]1COCCN1C2=NC(=NC(=C2)C3(CC3)S(=O)(=O)C)C4=C5C=CNC5=CC=C4
# Method in brief: as §1
# [4] = compound: C[C@H](C1=CC=C(C=C1)C(=O)NC2=C3C=CNC3=NC=C2)N
# Method in brief: as §1
# [5] = compound: C[C@H](Nc1ncnc2nc[nH]c12)c1cc2cccc(Cl)c2c(=O)n1-c1ccccc1 [duvelisib]
# Method in brief: as §1
# [6] = compound: Cc1cc(Nc2cc(CN3CCOCC3)c3nc(C)c(Cc4ccc(Cl)cc4F)n3n2)n[nH]1 [gandotinib]
# Method in brief: as §1
# [7] = compound: Cc1cc(Nc2cc(N3CCN(C)CC3)nc(Sc3ccc(NC(=O)C4CC4)cc3)n2)n[nH]1 [tozasertib]
# Method in brief: as §1
# [8] = compound: Cc1cc(SCc2sc(-c3ccc(C(F)(F)F)cc3)nc2C)ccc1OCC(=O)O
# Method in brief: as §1
# [9] = compound: Cc1ccc(-n2nc(C(C)(C)C)cc2NC(=O)Nc2ccc(OCCN3CCOCC3)c3ccccc23)cc1 [doramapimod]
# Method in brief: as §1
# [10] = compound: Cc1ccc(C(=O)N(CCCN)[C@@H](c2nc3cc(Cl)ccc3c(=O)n2Cc2ccccc2)C(C)C)cc1 [ispinesib]
# Method in brief: as §1
# Sequence of UniProt Q9Y3L5 (Q9Y3L5 whole entry, looked up): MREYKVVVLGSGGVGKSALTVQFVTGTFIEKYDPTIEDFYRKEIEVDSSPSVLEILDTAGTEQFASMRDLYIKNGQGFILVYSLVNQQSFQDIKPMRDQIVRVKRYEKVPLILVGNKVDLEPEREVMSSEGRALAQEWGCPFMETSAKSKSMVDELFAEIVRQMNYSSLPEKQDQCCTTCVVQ
# Sequence of UniProt Q6NT16 (Q6NT16 whole entry, looked up): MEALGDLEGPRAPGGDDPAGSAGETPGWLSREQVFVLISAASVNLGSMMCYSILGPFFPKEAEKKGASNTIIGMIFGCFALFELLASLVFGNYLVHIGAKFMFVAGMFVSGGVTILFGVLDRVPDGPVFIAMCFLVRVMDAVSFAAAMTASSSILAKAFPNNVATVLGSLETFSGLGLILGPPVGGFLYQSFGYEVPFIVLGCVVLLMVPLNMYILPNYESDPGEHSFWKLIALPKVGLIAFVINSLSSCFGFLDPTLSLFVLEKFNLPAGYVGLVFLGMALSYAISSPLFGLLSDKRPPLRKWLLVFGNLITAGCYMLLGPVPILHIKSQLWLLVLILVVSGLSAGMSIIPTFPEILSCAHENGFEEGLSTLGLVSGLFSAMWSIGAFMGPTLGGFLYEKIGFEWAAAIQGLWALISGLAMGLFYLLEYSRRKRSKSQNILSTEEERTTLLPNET
# Sequence of UniProt Q96EU6 (Q96EU6 whole entry, looked up): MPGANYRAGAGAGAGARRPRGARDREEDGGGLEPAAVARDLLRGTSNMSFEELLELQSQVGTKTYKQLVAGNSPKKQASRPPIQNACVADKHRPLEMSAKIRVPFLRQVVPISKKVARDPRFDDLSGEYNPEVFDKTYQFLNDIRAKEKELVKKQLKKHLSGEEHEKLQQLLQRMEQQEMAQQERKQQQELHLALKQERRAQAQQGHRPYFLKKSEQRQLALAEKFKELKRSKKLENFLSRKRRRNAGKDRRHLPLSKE
# Sequence of UniProt P60602 (P60602 whole entry, looked up): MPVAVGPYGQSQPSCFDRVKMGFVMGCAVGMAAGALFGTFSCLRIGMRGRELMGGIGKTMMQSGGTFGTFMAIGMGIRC
# Sequence of UniProt O75056 (O75056 whole entry, looked up): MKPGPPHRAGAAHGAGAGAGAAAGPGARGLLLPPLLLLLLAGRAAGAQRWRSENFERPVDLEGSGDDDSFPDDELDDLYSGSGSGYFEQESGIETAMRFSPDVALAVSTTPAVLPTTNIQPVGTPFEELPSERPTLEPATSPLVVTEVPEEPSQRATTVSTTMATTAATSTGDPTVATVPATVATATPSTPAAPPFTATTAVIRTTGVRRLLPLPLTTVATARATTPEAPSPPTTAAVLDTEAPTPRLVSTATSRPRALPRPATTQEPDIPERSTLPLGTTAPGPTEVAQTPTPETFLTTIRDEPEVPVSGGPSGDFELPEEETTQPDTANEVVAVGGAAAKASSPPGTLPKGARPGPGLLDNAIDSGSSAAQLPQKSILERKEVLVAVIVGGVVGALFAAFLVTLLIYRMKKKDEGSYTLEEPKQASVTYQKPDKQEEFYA
# Sequence of UniProt O00584 (O00584 whole entry, looked up): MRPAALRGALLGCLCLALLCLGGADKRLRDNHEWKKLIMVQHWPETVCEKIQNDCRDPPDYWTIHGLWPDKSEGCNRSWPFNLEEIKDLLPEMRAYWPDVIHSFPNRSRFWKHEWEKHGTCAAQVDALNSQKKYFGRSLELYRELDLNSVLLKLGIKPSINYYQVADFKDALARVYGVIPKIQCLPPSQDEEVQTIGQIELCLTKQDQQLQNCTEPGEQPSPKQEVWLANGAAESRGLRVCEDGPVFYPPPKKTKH
# Sequence of UniProt Q8WZA2 (Q8WZA2 whole entry, looked up): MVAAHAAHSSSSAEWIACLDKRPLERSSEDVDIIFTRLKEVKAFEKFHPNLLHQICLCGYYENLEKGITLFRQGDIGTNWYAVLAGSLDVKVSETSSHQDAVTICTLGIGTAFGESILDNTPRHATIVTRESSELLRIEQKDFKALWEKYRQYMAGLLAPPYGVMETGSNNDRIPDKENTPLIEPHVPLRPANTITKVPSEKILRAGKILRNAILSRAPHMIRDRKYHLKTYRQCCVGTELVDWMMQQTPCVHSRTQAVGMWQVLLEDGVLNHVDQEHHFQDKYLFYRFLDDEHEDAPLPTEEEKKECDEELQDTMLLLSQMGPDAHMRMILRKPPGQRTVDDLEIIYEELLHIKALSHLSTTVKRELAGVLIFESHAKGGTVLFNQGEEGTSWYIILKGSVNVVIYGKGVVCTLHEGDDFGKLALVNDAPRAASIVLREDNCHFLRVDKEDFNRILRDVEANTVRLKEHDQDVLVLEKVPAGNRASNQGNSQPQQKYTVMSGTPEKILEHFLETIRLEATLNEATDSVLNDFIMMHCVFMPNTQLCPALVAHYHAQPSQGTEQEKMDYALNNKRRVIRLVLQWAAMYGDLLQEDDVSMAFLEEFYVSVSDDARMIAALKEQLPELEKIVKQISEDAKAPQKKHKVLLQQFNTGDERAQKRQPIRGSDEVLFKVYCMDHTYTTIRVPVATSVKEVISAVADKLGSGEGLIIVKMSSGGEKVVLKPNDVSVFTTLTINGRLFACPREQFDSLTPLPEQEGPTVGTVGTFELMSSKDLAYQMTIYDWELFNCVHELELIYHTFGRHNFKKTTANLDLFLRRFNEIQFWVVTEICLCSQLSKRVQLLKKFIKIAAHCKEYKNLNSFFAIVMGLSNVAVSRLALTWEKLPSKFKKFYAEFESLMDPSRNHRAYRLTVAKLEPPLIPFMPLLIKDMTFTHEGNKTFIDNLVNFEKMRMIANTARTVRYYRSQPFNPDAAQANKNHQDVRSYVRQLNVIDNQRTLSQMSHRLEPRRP
# Sequence of UniProt Q9BWJ5 (Q9BWJ5 whole entry, looked up): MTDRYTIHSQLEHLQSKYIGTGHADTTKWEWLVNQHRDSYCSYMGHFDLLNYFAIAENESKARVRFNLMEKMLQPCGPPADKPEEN
# Sequence of UniProt Q96NL6 (Q96NL6 whole entry, looked up): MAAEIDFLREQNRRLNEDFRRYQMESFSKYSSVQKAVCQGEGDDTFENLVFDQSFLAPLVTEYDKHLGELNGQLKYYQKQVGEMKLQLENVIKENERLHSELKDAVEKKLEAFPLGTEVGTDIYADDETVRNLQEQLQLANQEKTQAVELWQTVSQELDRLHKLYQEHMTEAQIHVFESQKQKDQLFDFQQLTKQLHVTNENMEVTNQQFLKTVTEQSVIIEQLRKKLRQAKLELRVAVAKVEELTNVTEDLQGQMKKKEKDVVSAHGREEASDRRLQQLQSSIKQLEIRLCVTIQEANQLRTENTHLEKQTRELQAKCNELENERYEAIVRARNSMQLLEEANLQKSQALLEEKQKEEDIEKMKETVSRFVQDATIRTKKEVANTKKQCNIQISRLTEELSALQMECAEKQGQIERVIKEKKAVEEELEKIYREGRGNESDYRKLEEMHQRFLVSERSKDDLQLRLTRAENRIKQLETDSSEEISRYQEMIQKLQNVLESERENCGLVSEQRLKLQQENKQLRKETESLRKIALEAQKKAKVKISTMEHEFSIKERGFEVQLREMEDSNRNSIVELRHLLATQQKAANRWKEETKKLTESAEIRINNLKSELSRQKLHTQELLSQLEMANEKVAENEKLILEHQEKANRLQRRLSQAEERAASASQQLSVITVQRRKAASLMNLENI
# Sequence of UniProt P43003 (P43003 whole entry, looked up): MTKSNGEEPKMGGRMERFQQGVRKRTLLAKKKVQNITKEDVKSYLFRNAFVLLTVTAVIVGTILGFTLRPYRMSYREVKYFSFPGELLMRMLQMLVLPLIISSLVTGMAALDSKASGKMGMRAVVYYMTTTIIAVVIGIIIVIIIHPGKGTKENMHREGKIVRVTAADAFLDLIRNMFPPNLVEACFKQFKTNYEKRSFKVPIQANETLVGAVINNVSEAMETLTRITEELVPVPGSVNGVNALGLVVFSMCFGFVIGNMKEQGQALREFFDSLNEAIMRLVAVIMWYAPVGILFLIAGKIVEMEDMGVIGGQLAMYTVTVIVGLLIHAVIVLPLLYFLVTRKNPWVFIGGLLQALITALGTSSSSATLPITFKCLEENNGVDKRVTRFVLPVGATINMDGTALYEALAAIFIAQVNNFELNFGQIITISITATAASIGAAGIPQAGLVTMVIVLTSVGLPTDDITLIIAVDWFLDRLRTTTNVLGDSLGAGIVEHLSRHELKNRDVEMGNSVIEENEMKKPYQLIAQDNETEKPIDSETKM
# Sequence of UniProt Q86UA6 (Q86UA6 whole entry, looked up): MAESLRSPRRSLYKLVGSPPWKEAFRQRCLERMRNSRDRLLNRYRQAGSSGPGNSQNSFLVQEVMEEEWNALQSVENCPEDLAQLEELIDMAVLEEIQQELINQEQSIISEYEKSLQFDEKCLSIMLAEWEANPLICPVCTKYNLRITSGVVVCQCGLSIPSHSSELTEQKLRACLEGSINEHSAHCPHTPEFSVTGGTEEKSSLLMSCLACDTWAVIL
# Sequence of UniProt P58004 (P58004 whole entry, looked up): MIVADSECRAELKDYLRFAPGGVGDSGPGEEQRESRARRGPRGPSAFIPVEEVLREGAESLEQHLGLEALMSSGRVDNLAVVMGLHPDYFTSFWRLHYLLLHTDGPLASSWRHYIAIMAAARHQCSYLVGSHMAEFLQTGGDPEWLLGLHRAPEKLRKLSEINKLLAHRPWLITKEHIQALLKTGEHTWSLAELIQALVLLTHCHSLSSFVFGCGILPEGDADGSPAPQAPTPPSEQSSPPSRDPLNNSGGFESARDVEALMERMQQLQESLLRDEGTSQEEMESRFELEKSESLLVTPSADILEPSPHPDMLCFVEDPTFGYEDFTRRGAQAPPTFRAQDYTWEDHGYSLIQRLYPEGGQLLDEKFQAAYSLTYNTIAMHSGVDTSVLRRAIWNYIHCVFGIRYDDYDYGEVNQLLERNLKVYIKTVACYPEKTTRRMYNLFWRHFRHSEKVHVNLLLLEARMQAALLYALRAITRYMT
# Sequence of UniProt O95716 (O95716 whole entry, looked up): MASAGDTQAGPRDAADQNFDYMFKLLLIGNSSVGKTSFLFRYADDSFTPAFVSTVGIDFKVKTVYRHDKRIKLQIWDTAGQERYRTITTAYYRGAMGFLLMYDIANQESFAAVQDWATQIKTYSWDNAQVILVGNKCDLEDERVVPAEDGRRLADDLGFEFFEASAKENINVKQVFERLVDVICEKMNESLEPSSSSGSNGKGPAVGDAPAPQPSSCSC
Target,log2 fold change [1],log2 fold change [2],log2 fold change [3],log2 fold change [4],log2 fold change [5],log2 fold change [6],log2 fold change [7],log2 fold change [8],log2 fold change [9],log2 fold change [10]
RNASET2 (UniProt O00584),0.033,-0.35 (active),0.027,0.08,0.045,0.01,-0.011,-0.037,-0.013,-0.149
RAB3GAP2 (UniProt Q9H2M9),0.019,-0.064,-0.024,0.213,-0.046,0.003,0.048,0.119,0.046,-0.097
RHEB (UniProt Q15382),-0.001,0.038,0.096,-0.041,0.021,-0.097,-0.025,-0.009,-0.018,0.042
RPS4X (UniProt P62701),-0.027,0.021,-0.378,0.333,-0.211,0.264,0.039,-0.023,0.18,-0.141
SLC18B1 (UniProt Q6NT16),0.027,-0.404 (active),0.06,-0.034,0.047,0.092,-0.097,-0.07,-0.002,-0.193
RNPEP (UniProt Q9H4A4),0.037,-0.081,0.081,-0.034,0.039,-0.053,0.018,0.083,-0.031,-0.086
RPS9 (UniProt P46781),-0.075,0.02,-0.401,0.278,-0.146,0.188,0.055,0.024,0.174,-0.04
RAPGEF4 (UniProt Q8WZA2),0.115,0.051,0.04,-0.061,0.07,–,-0.107,-0.139,0.097,–
RNPS1 (UniProt Q15287),0.018,-0.109,0.114,-0.019,-0.091,0.089,0.108,-0.028,-0.104,0.042
SESN2 (UniProt P58004),0.042,-0.191,-0.028,0.077,-0.018,-0.046,0,0.006,0.192,-0.322
SDCBP isoform 2 (UniProt O00560),0.093,–,-0.108,–,0.019,0.058,0.045,0.069,–,-0.185
SF3B5 (UniProt Q9BWJ5),0.027,-0.012,0.176,–,0.358,0.087,-0.152,0.002,-0.089,–
ROCK1 (UniProt Q13464),0.016,-0.017,0.042,–,-0.019,-0.025,0.015,0.027,-0.025,-0.069
RMDN2 isoform 2 (UniProt Q96LZ7),–,0,–,–,–,–,–,–,0.145,-0.112
RPS3 (UniProt E9PJN9),–,–,–,–,0.102,-0.017,-0.215,0.148,–,-0.224
SCLT1 (UniProt Q96NL6),0.148,0.003,–,-0.081,0.038,0.149,-0.144,-0.028,0.055,–
RALGPS2 (UniProt Q86X27),–,-0.237,-0.199,0.222,-0.117,0.08,-0.112,0.106,0.289,–
RRP36 (UniProt Q96EU6),-0.115,–,-0.645,0.271,-0.16,0.182,0.031,0.022,–,0.043
RBM6 (UniProt P78332),0,0.148,–,0.013,-0.154,-0.043,-0.094,-0.183,0.032,–

Target,log2 fold change [1],log2 fold change [2],log2 fold change [3],log2 fold change [4],log2 fold change [5],log2 fold change [6],log2 fold change [7],log2 fold change [8],log2 fold change [9],log2 fold change [10]
RPS6KA5 (UniProt O75582),–,-0.393,0.045,–,–,–,–,–,-0.016,0.018
RBBP6 (UniProt Q7Z6E9),-0.117,-0.158,-0.036,0.072,–,-0.066,0.03,–,0.012,0.168
RBMY1E (UniProt A6NEQ0),–,-0.122,–,-0.12,–,-0.137,0.113,–,-0.007,-0.148
RPAIN isoform 8 (UniProt Q86UA6),-0.024,0.144,0.385,-0.039,0.123,–,0.07,0.078,-0.04,-0.155
RAP2C (UniProt Q9Y3L5),-0.046,–,0.007,-0.144,0.06,-0.742 (active),-0.039,-0.108,–,0.009
SDC3 (UniProt O75056),-0.047,–,0.057,0.151,0.11,-0.193,-0.131,-0.19,–,–
RCOR3 isoform 3 (UniProt Q9P2K3),-0.039,-0.117,–,-0.061,0.105,-0.015,0.091,0.104,-0.047,-0.065
"RAD50, A0A494C0Y7",0.029,-0.024,–,0.204,0.067,0.021,-0.042,0.054,0.034,-0.054
RPS3A (UniProt D6R9B6),-0.014,–,–,–,-0.015,–,-0.134,0.069,–,–
SCAMP2 (UniProt O15127),0.019,–,-0.213,-0.544 (active),0.009,0.034,0.044,-0.065,–,-0.073
RAB3D (UniProt O95716),–,–,–,-0.031,-0.106,0.083,0.021,-0.115,–,0.2
RAB3IL1 (UniProt E9PK89),0.036,-0.003,0.163,-0.211,–,0.154,-0.099,–,-0.07,0.07
ROMO1 (UniProt P60602),0.023,–,0.121,0.064,0.117,-0.033,-0.003,-0.059,–,-0.061
RPS19 (UniProt M0R2L9),–,–,–,–,–,–,-0.034,–,–,–
SCAMP2 (UniProt H3BUB6),0.085,0.128,-0.011,0.317,0.166,–,-0.159,-0.305,-0.088,-0.258
SIK3 (UniProt H0Y4E8),-0.144,0.084,–,0.027,0.035,0.118,-0.106,-0.056,-0.058,0.185
SERINC1 (UniProt Q9NRX5),0.075,-0.197,0.037,–,0.03,–,0.125,-0.016,0.068,-0.048
SLC1A3 (UniProt P43003),–,–,0.167,-0.039,-0.084,-0.042,-0.194,0.201,–,0.126
